# “And” between values parts separate entries of the source, which are not always exact repeats. Equal values may be shown once. About 2,000 (36%) of roughly 5,500 compounds were called active. About 18% were inconclusive and are not listed. This is one part of the list. A number with no mark means an inactive call. No stated cut-off is given here; in the data, active means normalized growth mostly below about 0.91 (no sharp cut-off); inconclusive means no clear call, values can overlap the other calls; inactive means mostly above about 0.92.
# Assay: chemical genetic growth profiling, strain panel (AID 1159580);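 further: tested at 20 µM; growth read once vehicle control cultures reached saturation at 30 °C; 1 = growth at the plate median or of vehicle wells; lower values mean less growth of the strain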
# Conditions: growth OD
# [1] = S. cerevisiae deletion strains, locus YGR229C, strain SMI1, hits give low values
# [2] = S. cerevisiae deletion strains, locus YMR263W, strain SAP30, hits give low values
# [3] = S. cerevisiae deletion strains, locus YMR307W, strain GAS1, hits give low values
# [4] = S. cerevisiae deletion strains, locus YPL055C, strain LGE1, hits give low values
# [5] = S. cerevisiae deletion strains, locus YPL241C, strain CIN2, hits give low values
# [6] = S. cerevisiae deletion strains, locus YAL013W, strain DEP1, hits give low values
# [7] = S. cerevisiae deletion strains, locus YAL040C, strain CLN3, hits give low values
# [8] = S. cerevisiae deletion strains, locus YCL061C, strain MRC1 (second series), hits give low values
# [9] = S. cerevisiae deletion strains, locus YDR363W, strain ESC2, hits give low values
# [10] = S. cerevisiae deletion strains, locus YER002W, strain NOP16, hits give low values
# [11] = S. cerevisiae deletion strains, locus YNL175C, strain NOP13, hits give low values
# [12] = S. cerevisiae deletion strains, locus YNL197C, strain WHI3, hits give low values
# [13] = S. cerevisiae deletion strains, locus YNL224C, strain SQS1, hits give low values
# [14] = S. cerevisiae deletion strains, locus YOR083W, strain WHI5 (second series), hits give low values
smiles,measurement,setting,value
OC[C@H]1O[C@@H](n2cnc3c(NCc4ccco4)ncnc32)[C@H](O)[C@@H]1O,normalized growth,"S. cerevisiae deletion strains, locus YBR021W, strain FUR4, hits give low values",1.02
same,normalized growth,"S. cerevisiae deletion strains, locus YBR229C, strain ROT2, hits give low values",1.01
same,normalized growth,"S. cerevisiae deletion strains, locus YCL029C, strain bik1, hits give low values",1.01
same,normalized growth,"S. cerevisiae deletion strains, locus YDL035C, strain GPR1, hits give low values",1.01
same,normalized growth,"S. cerevisiae deletion strains, locus YDL074C, strain BRE1, hits give low values",1.05
same,normalized growth,"S. cerevisiae deletion strains, locus YDL101C, strain DUN1, hits give low values",1.03
same,normalized growth,"S. cerevisiae deletion strains, locus YDL185W, strain tfp1, hits give low values",1
same,normalized growth,"S. cerevisiae deletion strains, locus YDL192W, strain arf1, hits give low values",1
same,normalized growth,"S. cerevisiae deletion strains, locus YDR101C, strain arx1, hits give low values",1.02
same,normalized growth,"S. cerevisiae deletion strains, locus YDR150W, strain NUM1, hits give low values",1.01
same,normalized growth,"S. cerevisiae deletion strains, locus YDR162C, strain NBP2, hits give low values",1.02
same,normalized growth,"S. cerevisiae deletion strains, locus YDR318W, strain mcm21, hits give low values",1
same,normalized growth,"S. cerevisiae deletion strains, locus YDR388W, hits give low values",0.998
same,normalized growth,"S. cerevisiae deletion strains, locus YDR502C, strain sam2, hits give low values",0.998
same,normalized growth,"S. cerevisiae deletion strains, locus YEL061C, strain CIN8, hits give low values",1.01
same,normalized growth,"S. cerevisiae deletion strains, locus YER110C, hits give low values",1
same,normalized growth,"S. cerevisiae deletion strains, locus YER155C, strain BEM2, hits give low values",1.02
same,normalized growth,"S. cerevisiae deletion strains, locus YER167W, strain BCK2, hits give low values",1
same,normalized growth,"S. cerevisiae deletion strains, locus YGL078C, strain dbp3, hits give low values",0.999
same,normalized growth,"S. cerevisiae deletion strains, locus YGL086W, strain mad1, hits give low values",1.02
same,normalized growth,"S. cerevisiae deletion strains, locus YGL248W, strain PDE1, hits give low values",1.01
same,normalized growth,"S. cerevisiae deletion strains, locus YGR135W, strain pre9, hits give low values",1
same,normalized growth,[1],1.02
same,normalized growth,"S. cerevisiae deletion strains, locus YGR252W, strain gcn5, hits give low values",0.971
same,normalized growth,"S. cerevisiae deletion strains, locus YHR030C, strain SLT2, hits give low values",1 and 1.06
same,normalized growth,"S. cerevisiae deletion strains, locus YHR079C, strain IRE1 (second series), hits give low values",1.01
same,normalized growth,"S. cerevisiae deletion strains, locus YHR079C, strain IRE1, hits give low values",1.04
same,normalized growth,"S. cerevisiae deletion strains, locus YHR094C, strain hxt1, hits give low values",1
same,normalized growth,"S. cerevisiae deletion strains, locus YHR129C, strain ARP1, hits give low values",1.02
same,normalized growth,"S. cerevisiae deletion strains, locus YHR200W, strain rpn10, hits give low values",1.01
same,normalized growth,"S. cerevisiae deletion strains, locus YIL066C, strain RNR3, hits give low values",1.01
same,normalized growth,"S. cerevisiae deletion strains, locus YIL073C, strain SPO22, hits give low values",1.01
same,normalized growth,"S. cerevisiae deletion strains, locus YIL125W, strain kgd1, hits give low values",1.01
same,normalized growth,"S. cerevisiae deletion strains, locus YIR030C, strain dcg1, hits give low values",1.01
same,normalized growth,"S. cerevisiae deletion strains, locus YJL095W, strain BCK1, hits give low values",1.06 and 1.02
same,normalized growth,"S. cerevisiae deletion strains, locus YJL134W, strain LCB3, hits give low values",1.01
same,normalized growth,"S. cerevisiae deletion strains, locus YJL168C, strain set2, hits give low values",1.01
same,normalized growth,"S. cerevisiae deletion strains, locus YJL187C, strain SWE1 (second series), hits give low values",1.04
same,normalized growth,"S. cerevisiae deletion strains, locus YJR043C, strain POL32, hits give low values",1.01
same,normalized growth,"S. cerevisiae deletion strains, locus YJR066W, strain TOR1, hits give low values",0.974
same,normalized growth,"S. cerevisiae deletion strains, locus YKL009W, strain mrt4, hits give low values",1.02
same,normalized growth,"S. cerevisiae deletion strains, locus YKL068W, hits give low values",0.995
same,normalized growth,"S. cerevisiae deletion strains, locus YKL085W, strain MDH1 (second series), hits give low values",0.993
same,normalized growth,"S. cerevisiae deletion strains, locus YKL085W, strain MDH1, hits give low values",0.993
same,normalized growth,"S. cerevisiae deletion strains, locus YKL190W, strain CNB1, hits give low values",1.01
same,normalized growth,"S. cerevisiae deletion strains, locus YKR001C, strain vps1, hits give low values",1.01
same,normalized growth,"S. cerevisiae deletion strains, locus YLR039C, strain RIC1, hits give low values",1.04
same,normalized growth,"S. cerevisiae deletion strains, locus YLR058C, strain SHM2, hits give low values",1.02
same,normalized growth,"S. cerevisiae deletion strains, locus YLR102C, strain apc9, hits give low values",1
same,normalized growth,"S. cerevisiae deletion strains, locus YLR113W, strain HOG1, hits give low values",1.03
same,normalized growth,"S. cerevisiae deletion strains, locus YLR262C, strain YPT6, hits give low values",1.06
same,normalized growth,"S. cerevisiae deletion strains, locus YLR268W, strain sec22, hits give low values",1.04
same,normalized growth,"S. cerevisiae deletion strains, locus YLR330W, strain CHS5, hits give low values",1.01
same,normalized growth,"S. cerevisiae deletion strains, locus YLR342W, strain FKS1 (second series), hits give low values",1.01
same,normalized growth,"S. cerevisiae deletion strains, locus YLR371W, strain rom2, hits give low values",1
same,normalized growth,"S. cerevisiae deletion strains, locus YLR418C, strain cdc73, hits give low values",1.01
same,normalized growth,"S. cerevisiae deletion strains, locus YML016C, strain PPZ1, hits give low values",1.01
same,normalized growth,"S. cerevisiae deletion strains, locus YML032C, strain rad52, hits give low values",0.988
same,normalized growth,"S. cerevisiae deletion strains, locus YML124C, strain tub3, hits give low values",0.996
same,normalized growth,"S. cerevisiae deletion strains, locus YMR078C, strain ctf18, hits give low values",0.998
same,normalized growth,"S. cerevisiae deletion strains, locus YMR223W, strain ubp8, hits give low values",1
same,normalized growth,[2],1.02
same,normalized growth,[3],1.04
same,normalized growth,"S. cerevisiae deletion strains, locus YNL067W, strain RPL9B, hits give low values",1.04
same,normalized growth,"S. cerevisiae deletion strains, locus YNL183C, strain NPR1, hits give low values",0.991
same,normalized growth,"S. cerevisiae deletion strains, locus YNL233W, strain BNI4, hits give low values",1.05
same,normalized growth,"S. cerevisiae deletion strains, locus YNL250W, strain rad50, hits give low values",1.02
same,normalized growth,"S. cerevisiae deletion strains, locus YNL271C, strain bni1, hits give low values",1
same,normalized growth,"S. cerevisiae deletion strains, locus YNL298W, strain CLA4, hits give low values",0.995
same,normalized growth,"S. cerevisiae deletion strains, locus YNL307C, strain MCK1, hits give low values",1.01
same,normalized growth,"S. cerevisiae deletion strains, locus YNR052C, strain pop2, hits give low values",0.996
same,normalized growth,"S. cerevisiae deletion strains, locus YOL012C, strain htz1",2.36 [resistant] (active)
same,normalized growth,"S. cerevisiae deletion strains, locus YOL147C, strain pex11, hits give low values",0.998
same,normalized growth,"S. cerevisiae deletion strains, locus YOR061W, strain CKA2, hits give low values",1.01
same,normalized growth,"S. cerevisiae deletion strains, locus YOR069W, strain VPS5, hits give low values",1.01
same,normalized growth,"S. cerevisiae deletion strains, locus YOR136W, strain idh2, hits give low values",1
same,normalized growth,"S. cerevisiae deletion strains, locus YOR144C, strain elg1, hits give low values",0.987
same,normalized growth,"S. cerevisiae deletion strains, locus YOR184W, strain ser1, hits give low values",0.999
same,normalized growth,"S. cerevisiae deletion strains, locus YOR231W, strain MKK1, hits give low values",1.05
same,normalized growth,"S. cerevisiae deletion strains, locus YOR316C, strain cot1, hits give low values",1
same,normalized growth,[4],1.03
same,normalized growth,[5],1
same,normalized growth,"S. cerevisiae deletion strains, locus YPL256C, strain CLN2, hits give low values",1.06
same,normalized growth,"S. cerevisiae deletion strains, locus YPR119W, strain clb2, hits give low values",1
same,normalized growth,"S. cerevisiae deletion strains, locus YPR141C, strain kar3, hits give low values",1.01
same,normalized growth,"S. cerevisiae deletion strains, locus YPR163C, strain tif3, hits give low values",1
same,normalized growth,"S. cerevisiae deletion strains, locus YPR167C, strain met16, hits give low values",1.01
same,normalized growth,"S. cerevisiae deletion strains, strain wtn01, hits give low values",1.04
same,normalized growth,"S. cerevisiae strains, strain wild type, hits give low values",1.01
CNc1ncnc2c1ncn2[C@@H]1O[C@H](CO)[C@H](O)C1O (stereo not given in full),normalized growth,[6],1.02
same,normalized growth,[7],1
same,normalized growth,[8],0.993
same,normalized growth,[9],0.996
same,normalized growth,[10],0.978
same,normalized growth,[1],1.01
same,normalized growth,[3],1.01
same,normalized growth,"S. cerevisiae deletion strains, locus YNL153C, strain GIM3, hits give low values",1.01
same,normalized growth,[11],0.996
same,normalized growth,[12],0.999
same,normalized growth,[13],1
same,normalized growth,[14],1
same,normalized growth,[5],1
Cc1ccccc1CNc1ncnc2c1ncn2C1OC(CO)C(O)C1O (stereo not given),normalized growth,[6],1.01
same,normalized growth,[7],0.997
same,normalized growth,[8],0.999
same,normalized growth,[9],1.03
same,normalized growth,[10],1.01
same,normalized growth,[1],1.02
same,normalized growth,[2],1
same,normalized growth,[11],1.01
same,normalized growth,[12],0.995
same,normalized growth,[13],1.01
same,normalized growth,"S. cerevisiae deletion strains, locus YNL322C, strain KRE1, hits give low values",1.01
same,normalized growth,[14],1.01
same,normalized growth,[4],1.01

# Reference: PubChem BioAssay AID1159580 (chemical genetic matrix, 2015)
